# USP1 inh = inhibitors of human USP1/UAF1 deubiquitinase; O94782; recombinant USP1/UAF1, Ub-Rhodamine cleavage fluorescence; Potency, µM (series often up to 57.1 µM), without a hit: at the top dose activity change, negative = inhibition, actives largely listed as inhibitors; 0.23% of 390,000 active; further: on the % scale 0 is the no-effect control and ±100 the full control effect; nearly all actives have a fitted effect of over 60% in size
#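 USP1/UAF1 complex (1 nM) preincubated 15 min at room temperature with compound, then Ub-Rho substrate (150 nM final) added. Kinetic fluorescence at 480/540 nm over 6 reads at 60 s intervals; 50 mM HEPES pH 7.8, 0.5 mM EDTA, 0.1 mg/ml BSA, 1 mM TCEP, 0.01% Tween-20.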
# EPAC2 ag = activates human EPAC2 exchange factor. Q8WZA2. EPAC2 activation, biochemical qHTS; response scale: 100% = 6.5 mM cAMP response. Potency, µM (titrated, usually from 154 µM), for inactives: at the top dose activation, hits mostly activators. 0.079% of 360,000 active. AID 720711; further: nearly all actives have a fitted effect of over 50% in size
#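 EPAC2 (100 nM) mixed with Rap1B loaded with BODIPY-GDP (250 nM) plus 50 uM unlabeled GDP; compounds pinned in, 5 min RT, then read every 5 min for 30 min (ex 480, em 540 nm). Normalized to cAMP control.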
# VDR inh = vitamin D3 receptor (human) inhibition; P11473; VDR-SRC2-3 peptide fluorescence polarization, 2 h; Potency, µM, without a hit: max response, negative = inhibition, usual class: inhibitors; 0.93% of 400,000 active; further: on the % scale 0 is the no-effect control and ±100 the full control effect
# Target sequence (P11473 whole entry, looked up): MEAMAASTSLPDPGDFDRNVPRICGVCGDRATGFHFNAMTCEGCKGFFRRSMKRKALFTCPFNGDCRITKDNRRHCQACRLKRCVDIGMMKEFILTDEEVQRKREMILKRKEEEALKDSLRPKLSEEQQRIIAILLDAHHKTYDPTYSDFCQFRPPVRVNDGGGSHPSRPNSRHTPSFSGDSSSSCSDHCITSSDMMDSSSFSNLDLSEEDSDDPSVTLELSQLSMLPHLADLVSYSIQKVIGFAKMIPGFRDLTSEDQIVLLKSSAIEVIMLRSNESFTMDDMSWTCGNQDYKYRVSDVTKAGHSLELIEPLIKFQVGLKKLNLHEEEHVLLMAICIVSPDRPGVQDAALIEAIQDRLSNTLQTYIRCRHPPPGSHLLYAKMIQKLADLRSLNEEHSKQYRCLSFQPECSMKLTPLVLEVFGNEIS
#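 Two reagent solutions held at 4 deg C in the dark were dispensed, compounds pinned at 23 nl, and the mixture incubated 2 h at room temperature. Read-out: fluorescence polarization of VDR–SRC2-3 peptide binding.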
# EPAC1 agonist = EPAC1 (human) agonism; AID 720707; 0.073% of 360,000 active; Potency, µM (series often up to 154 µM), without a hit: top-dose activation, usual class: activators; EPAC1 agonist qHTS, biochemical assay; response scale: 100% = response to 6.5 mM cAMP; further: nearly all actives have a fitted effect of over 60% in size
#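 Read-out is the fluorescence drop as BODIPY-GDP leaves Rap1B (480 nm excitation, 540 nm emission), recorded every 5 minutes over 30 minutes. Reactions held 100 nM EPAC1, 250 nM Rap1B–BODIPY-GDP and 50 uM GDP, with 6.5 mM cAMP setting full activation.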
# EPAC2 antagonist = antagonists of human EPAC2. AID 720708. 0.18% of 360,000 active. Potency, µM (top dose mostly 114 µM), inactives show at the highest dose activity, negative = inhibition, hits mostly inhibitors. EPAC2 GEF exchange of Rap1B-BODIPY-GDP, fluorescence; further: on the % scale 0 is the no-effect control and ±100 the full control effect; nearly all actives have a fitted effect of over 45% in size
# EPAC1 antag = antagonists of human EPAC1 | EPAC1 GEF assay, Rap1b-BODIPY-GDP exchange fluorescence | Potency, µM (doses to about 115 µM), without a hit: at the highest dose activity change, negative = inhibition, hits mostly inhibitors | 0.14% of 360,000 active;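 further: plate controls were vehicle for no effect and positive control for full effect; nearly all actives have a fitted effect of over 50% in size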
# * marks the source's active call; other numbers are inactive results; ? = inconclusive; · = no result given. Hits are enriched below; roughly 1.2% of the tested compounds scored in any of these assays. The call rests on the fitted dose curve; in most records, active means well fitted curve in the direction sought with a large enough effect; inconclusive means small, poorly fitted or top-dose-only effect, or another doubt; inactive means no such curve, though single readings can be large; an effect the other way counts as inactive or inconclusive. Potency means the concentration at half of the fitted maximal effect.
SMILES,USP1 inh,EPAC2 ag,VDR inh,EPAC1 agonist,EPAC2 antagonist,EPAC1 antag
COc1ccc(NC(=O)/C(Cl)=C(/Cl)S(=O)(=O)Cc2ccccc2)cn1,?,1%,35µM*,7%,-5%,-21%
COCCn1c(=O)c(-c2ccc(Cl)cc2)nc2cnc(Oc3cccc(Cl)c3)nc21,·,·,-3%,·,·,·
CCC(CC)c1nnc(NC(=O)CS(=O)(=O)c2ccc(C)cc2)s1,-19%,5%,45µM*,-2%,2%,3%
Cc1cc(C)c(OCC(=O)N(Cc2ccco2)Cc2ccco2)c(C)c1,-17%,·,10%,·,·,·
CCOC(=O)C(CC)(CC)C(=O)/C=C/c1cccc(Br)c1,-21%,-1%,79µM*,-6%,1%,2%
O=S(=O)(c1cccc(C(F)(F)F)c1)N1CCN(c2nc(-c3cccs3)nc3cc(Cl)ccc23)CC1,·,·,-1%,·,·,·
COc1ccccc1-c1cncnc1Nc1ccc(F)cc1,·,·,-14%,·,·,·
O=C1ON=C(c2ccccc2)/C1=C/c1ccc(O)c(O)c1,-26%,-3%,45µM*,-10%,1%,-7%
CCOC(=O)CSc1nc2sc(C)c(C)c2c(=O)[nH]1,-8%,2%,-5%,-6%,5%,9%
Nc1nnc(CC(=O)N/N=C/c2cc([N+](=O)[O-])cc(Br)c2O)s1,-8%,-2%,?,-8%,-1%,50µM*
CC(=O)N1/C(=C/c2ccc(N(C)C)cc2)C(=O)c2ccccc21,-11%,-6%,32µM*,0%,7%,-1%
O=S(=O)(Cc1ccccc1)N=Nc1c(O)[nH]c2ccc(Br)cc12,-21%,2%,79µM*,3%,4%,6%
CC(C)(C)C(=O)C(Cl)C(=O)Nc1ccccc1 (stereo unspecified),-14%,1%,20µM*,11%,5%,0%
NCC[C@H](O)C(=O)N[C@@H]1C[C@H](N)[C@@H](O[C@H]2O[C@H](CN)CC[C@H]2N)[C@H](O)[C@H]1O[C@H]1O[C@H](CO)[C@@H](O)[C@H](N)[C@H]1O,·,·,3%,·,·,·
C[N+]1(C)CCC(=C2c3ccccc3CC(=O)c3sccc32)CC1,28µM*,8%,-20%,4%,2%,10%
CCOC(=O)c1c(C)[nH]c(C)c1S(=O)(=O)N1CCCC(C(=O)N2CCN(c3cccc(Cl)c3)CC2)C1 (stereo unspecified),-26%,·,10%,·,·,·
CCc1ccc(C2/C=C\CNC(c3ccccc3)C(=O)N2Cc2ccc(C)cc2)cc1 (stereo unspecified),·,·,-27%,·,·,·
CCCc1cc(CN2CCOCC2)c(O)c(CN2CCOCC2)c1O,-16%,3%,22µM*,6%,1%,13%
O=C(Cc1cccs1)NC1C(=O)N2C(C(=O)[O-])=C(C[n+]3ccccc3)CSC12 (stereo unspecified),·,·,25µM*,·,·,·
COc1ccc2c(c1)c1c(c(=O)n(-c3ccccc3C)c(=O)n1CC(N)=O)n2C,-23%,·,13%,·,·,·
COc1ccc(/C=C2/SC(c3ccc(C)cc3)=NC2=O)cc1OC,?,9%,50µM*,24%,11%,4%
CCN(CC)S(=O)(=O)c1ccc(-c2csc(C)n2)cc1,-18%,-2%,22µM*,-1%,3%,-10%
CCOC(=O)C(=O)C1(C(=O)OCC)Oc2cc(OC)cc(OC)c2C(=O)C1c1ccccc1 (stereo unspecified),·,·,1%,·,·,·
CSc1nc(O)c(C(c2ccc(OC(C)C)cc2)c2c(O)nc(SC)[nH]c2=O)c(=O)[nH]1,3%,1%,22µM*,-4%,-2%,-9%
O=C1C=C(Nc2cccc3cccnc23)c2ccccc2C1=O,18µM*,6%,?,1%,-25%,?
SMILES,USP1 inh,EPAC2 ag,VDR inh,EPAC1 agonist,EPAC2 antagonist,EPAC1 antag
CCC/C=C1/CCCOC(C(=O)NCc2ccc(C)o2)(C(F)(F)F)C1 (stereo unspecified),-5%,0%,50µM*,-30%,-25%,-17%
COc1ccc(CNc2ccnc(-c3ccc(N(C)C)cc3)n2)c(OC)c1,·,·,-14%,·,·,·
O=C(/C=C/c1ccc(F)cc1)Nc1cc(S(=O)(=O)N2CCOCC2)ccc1N1CCCC1,-13%,-5%,-2%,-1%,15%,-17%
O=c1c2c([N+](=O)[O-])cc([N+](=O)[O-])cc2sn1-c1ccc(Br)cc1,5%,-1%,25µM*,-5%,-8%,-8%
C=C1C[C@@]23CC[C@H]4[C@@](C)(CCC[C@@]4(C)C(=O)OC4OC(CO)C(O)C(O)C4O)[C@@H]2CC[C@]1(OC1OC(CO)C(O)C(O)C1OC1OC(CO)C(O)C(O)C1O)C3 (stereo partly specified),·,·,9%,·,·,·
CCCN1C(=O)c2cccc3c(N4CCCCC4)ccc(c23)C1=O,-21%,100µM*,-12%,?,34%,8%
Cc1ccccc1-c1nn[nH]n1,-3%,-4%,-17%,1%,3%,2%
O=C1CCn2c1c(O)c1ccccc1c2=O,5µM*,32%,-3%,13%,1%,0%
Cc1cc([C@](C)(N)C(=O)O)ccc1P(=O)(O)O,·,·,4%,·,·,·
Cn1c(=O)n(Cc2ccccc2)c2ccccc21,-9%,7%,7%,-3%,5%,7%
Cc1ccc(C)c(N2CCN(S(=O)(=O)c3ccc(-c4cc(C(F)(F)F)on4)s3)CC2)c1,-18%,·,4%,·,·,·
C=C1C2=CC(=O)OC(c3ccoc3)[C@]2(C)CCC1[C@]1(C)C=CC(=O)C(C)(C)C1CC(=O)OC (stereo partly specified),·,·,40µM*,·,·,·
CC[C@H](C)[C@H](NC(=O)[C@H](Cc1ccc(O)cc1)NC(=O)[C@@H](NC(=O)[C@H](CCCN=C(N)N)NC(=O)[C@@H](N)CC(=O)O)C(C)C)C(=O)N[C@@H](Cc1ccc(N)cc1)C(=O)N1CCC[C@H]1C(=O)N[C@@H](Cc1ccccc1)C(=O)O,·,·,5%,·,·,·
COc1cc(Cl)c(C)cc1NC(=O)CSc1cc(Cl)ccc1Cl,-21%,-5%,?,7%,15%,25µM*
Cc1nc(N2C(=O)C(=O)/C(=C(/O)c3ccccc3)C2c2ccco2)sc1C (stereo unspecified),-9%,4µM*,-6%,-3%,14%,9%
O=C(Nc1ccc2oc(Cc3ccc(Cl)cc3)nc2c1)c1cccnc1,-7%,4%,12%,11%,2%,-16%

# From PubChem
